The values below come from PubChem BioAssay (EPA / NIEHS).

Some structures have more than one record in an assay (separate samples or runs), and their calls can disagree. Calls of active or inactive are those of the source. Rule for the calls: active = hit-call score of the fitted dose curve at least 0.9, where 1 is the maximum; inactive = score below 0.9.

One may read the AC50 as the concentration giving half of the maximal activity seen.

Read-out in assay [1]: Interferon-gamma inducible Protein 10 (IP10), CXCL10 (gene 3627)
Put plainly: BSK_hDFCGF_IP10: BioMAP Diversity Plus: hDFCGF Assay for Interferon-gamma inducible Protein 10 (IP10) Biomarker Activity (AID 2283053). Particulars: primary human foreskin fibroblasts; actives raise or lower the signal. An outline of the steps: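 ELISA quantification of IP-10 after a 24 h chemical exposure of human dermal foreskin fibroblast primary cultures. Both increases and decreases versus DMSO fitted.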

Read-out in assay [2]: Urokinase-type plasminogen activator receptor (uPAR), PLAUR (gene 5329)
Put plainly: BSK_CASM3C_uPAR: BioMAP Diversity Plus: CASM3C Assay for Urokinase-type plasminogen activator receptor (uPAR) Biomarker Activity (AID 2283054).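 Note: cell-surface uPAR protein level quantified by ELISA.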 Particulars: primary human coronary artery smooth muscle cells; actives raise or lower the signal.

Read-out in assay [3]: Vascular cell adhesion molecule 1 (VCAM1), VCAM1 (gene 7412)
Put plainly: BSK_CASM3C_VCAM1: BioMAP Diversity Plus: CASM3C Assay for Vascular cell adhesion molecule 1 (VCAM1) Biomarker Activity (AID 2283055).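 Note: VCAM-1 protein level quantified by ELISA on the cells.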 Particulars: primary human coronary artery smooth muscle cells; actives raise or lower the signal.

Read-out in assay [4]: Collagen III, COL3A1 (gene 1281)
Put plainly: BSK_hDFCGF_CollagenIII: BioMAP Diversity Plus: hDFCGF Assay for Collagen III Biomarker Activity (AID 2283056). Particulars: primary human foreskin fibroblasts; actives raise or lower the signal. An outline of the steps: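 Human foreskin primary fibroblasts were exposed to test chemicals for 24 h, after which collagen III was quantified by ELISA. Activity was fitted bidirectionally against DMSO as negative control and baseline.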

Read-out in assay [5]: Epidermal growth factor receptor (EGFR), EGFR (gene 1956)
Put plainly: BSK_hDFCGF_EGFR: BioMAP Diversity Plus: hDFCGF Assay for Epidermal growth factor receptor (EGFR) Biomarker Activity (AID 2283057). Particulars: primary human foreskin fibroblasts; actives raise or lower the signal. In short, it runs like this:
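EGFR levels by ELISA in human dermal fibroblast cultures, 24 h post-treatment, fitted bidirectionally versus DMSO. Parallel wells stained with sulforhodamine B to detect overt cytotoxicity.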

Read-out in assay [6]: Interleukin-8 (IL8), CXCL8 (gene 3576)
Put plainly: BSK_hDFCGF_IL8: BioMAP Diversity Plus: hDFCGF Assay for Interleukin-8 (IL8) Biomarker Activity (AID 2283058). Particulars: primary human foreskin fibroblasts; actives raise or lower the signal. An outline of the steps:
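hDFCGF human dermal fibroblasts; 24 h chemical exposure; IL-8 by ELISA; bidirectional curve fit vs DMSO baseline; gain or loss of signal scored.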

Assay [7] is described as follows: BSK_hDFCGF_Proliferation: Cell Proliferation Assessment in the BioMAP Diversity Plus: hDFCGF Assay (AID 2283059).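 Note: curves fitted for both rise and fall of signal versus DMSO baseline.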 Particulars: primary human foreskin fibroblasts. An outline of the steps: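 Primary human foreskin fibroblasts, sub-confluent; […]; 10% TCA fix, 0.1% SRB stain, A560 total protein. Gain/loss fitted bidirectionally vs DMSO control.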
Read-out in assay [8]: Macrophage colony-stimulating factor (MCSF), CSF1 (gene 1435)
Put plainly: BSK_hDFCGF_MCSF: BioMAP Diversity Plus: hDFCGF Assay for Macrophage colony-stimulating factor (MCSF) Biomarker Activity (AID 2283060). Particulars: primary human foreskin fibroblasts; actives raise or lower the signal. An outline of the steps:
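Human foreskin primary fibroblasts were treated with test chemical for 24 h, and M-CSF was then measured by ELISA. Data were fitted bidirectionally against DMSO as the negative control and activity baseline.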

Assay [9] in a line: BSK_hDFCGF_SRB: Viability Assessment in the BioMAP Diversity Plus: hDFCGF Assay (AID 2283061).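 Note: cells exposed to compound for 24 h before the read.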 Particulars: primary human foreskin fibroblasts. An outline of the steps:
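Human foreskin primary fibroblasts were treated with compound and assessed 24 h after dosing. Total protein was measured by sulforhodamine B staining (0.1% SRB after 10% TCA fixation, 560 nm read) as a cytotoxicity marker, with bidirectional fitting against DMSO baseline.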

Read-out in assay [10]: TIMP metallopeptidase inhibitor 1 (TIMP1), TIMP1 (gene 7076)
Put plainly: BSK_hDFCGF_TIMP1: BioMAP Diversity Plus: hDFCGF Assay for TIMP metallopeptidase inhibitor 1 (TIMP1) Biomarker Activity (AID 2283062). Particulars: primary human foreskin fibroblasts; actives raise or lower the signal. An outline of the steps:
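Primary human foreskin fibroblasts in the hDFCGF system were dosed with compound for 24 h, then TIMP-1 was measured by ELISA. Activity was fitted bidirectionally relative to DMSO control; parallel SRB staining assessed cytotoxicity.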

Read-out in assay [11]: Monokine induced gamma interferon (MIG), CXCL9 (gene 4283)
Put plainly: BSK_hDFCGF_MIG: BioMAP Diversity Plus: hDFCGF Assay for Monokine induced gamma interferon (MIG) Biomarker Activity (AID 2283063). Particulars: primary human foreskin fibroblasts; actives raise or lower the signal. An outline of the steps: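 ELISA read-out of MIG from primary human dermal fibroblasts 24 h post-dosing. Gain or loss of signal fitted bidirectionally, DMSO as baseline.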

Read-out in assay [12]: Matrix Metallopeptidase 1 (MMP1), MMP1 (gene 4312)
Put plainly: BSK_hDFCGF_MMP1: BioMAP Diversity Plus: hDFCGF Assay for Matrix Metallopeptidase 1 (MMP1) Biomarker Activity (AID 2283064). Particulars: primary human foreskin fibroblasts; actives raise or lower the signal. In short, it runs like this:
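ELISA read-out of MMP1 from human foreskin fibroblasts (primary skin cells), 24 h post-dose. Gain or loss of signal was fitted bidirectionally versus DMSO negative control; cytotoxicity was checked by SRB in parallel cultures.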

Read-out in assay [13]: Vascular cell adhesion molecule 1 (VCAM1), VCAM1 (gene 7412)
Put plainly: BSK_hDFCGF_VCAM1: BioMAP Diversity Plus: hDFCGF Assay for Vascular cell adhesion molecule 1 (VCAM1) Biomarker Activity (AID 2283065).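 For AC50: VCAM-1 protein level quantified by ELISA after 24 h chemical exposure.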 Particulars: primary human foreskin fibroblasts; actives raise or lower the signal. In short, it runs like this: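 Primary human foreskin fibroblasts (hDFCGF system) were dosed with chemical and VCAM-1 was measured by ELISA 24 h later. Bidirectional curve fitting used DMSO as negative control and activity baseline.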

Read-out in assay [14]: Plasminogen activator inhibitor-1 (PAI1), SERPINE1 (gene 5054)
Put plainly: BSK_hDFCGF_PAI1: BioMAP Diversity Plus: hDFCGF Assay for Plasminogen activator inhibitor-1 (PAI1) Biomarker Activity (AID 2283066). Particulars: primary human foreskin fibroblasts; actives raise or lower the signal. In short, it runs like this:
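PAI-1 levels in human dermal foreskin fibroblasts were quantified by ELISA 24 h after dosing, with gain or loss analysed against DMSO. Overt cytotoxicity was checked by sulforhodamine B total-protein staining in parallel cultures.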

Read-out in assay [15]: Intercellular Adhesion Molecule 1 (ICAM1), ICAM1 (gene 3383)
Put plainly: BSK_KF3CT_ICAM1: BioMAP Diversity Plus: KF3CT Assay for Intercellular Adhesion Molecule 1 (ICAM1) Biomarker Activity (AID 2283067). Particulars: primary human keratinocytes with fibroblasts; actives raise or lower the signal. An outline of the steps:
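Human keratinocyte plus foreskin fibroblast primary co-culture was exposed to chemical for 24 h. ICAM-1 was then quantified by ELISA, and the data were fit bidirectionally against DMSO as the negative control and baseline.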

Assay [16] is described as follows: BSK_KF3CT_SRB: Viability Assessment in the BioMAP Diversity Plus: KF3CT Assay (AID 2283069).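 Note: fitted for both signal gain and loss against DMSO baseline.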 Particulars: primary human keratinocytes with fibroblasts. An outline of the steps:
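SRB read-out at 560 nm (0.1% stain, TCA-fixed cells) gauges overt cytotoxicity in a human skin keratinocyte–fibroblast co-culture 24 h post-dosing. Signal change was fitted bidirectionally relative to DMSO control.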

Read-out in assay [17]: Interleukin-1 alpha (IL1a), IL1A (gene 3552)
Put plainly: BSK_KF3CT_IL1a: BioMAP Diversity Plus: KF3CT Assay for Interleukin-1 alpha (IL1a) Biomarker Activity (AID 2283070). Particulars: primary human keratinocytes with fibroblasts; actives raise or lower the signal. An outline of the steps:
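Primary skin co-culture (keratinocytes, foreskin fibroblasts), 24 h exposure; ELISA for IL-1a; bidirectional curve fit vs DMSO.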

Read-out in assay [18]: TIMP metallopeptidase inhibitor 2 (TIMP2), TIMP2 (gene 7077)
Put plainly: BSK_KF3CT_TIMP2: BioMAP Diversity Plus: KF3CT Assay for TIMP metallopeptidase inhibitor 2 (TIMP2) Biomarker Activity (AID 2283071). Particulars: primary human keratinocytes with fibroblasts; actives raise or lower the signal. An outline of the steps: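 TIMP-2 measured by ELISA at 24 h in human keratinocyte/fibroblast primary co-cultures exposed to chemicals. Both increases and decreases were fitted against DMSO. Parallel cultures were stained with SRB for total protein as an overt-cytotoxicity check.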

Read-out in assay [19]: Transforming growth factor beta 1 (TGFb1), TGFB1 (gene 7040)
Put plainly: BSK_KF3CT_TGFb1: BioMAP Diversity Plus: KF3CT Assay for Transforming growth factor beta 1 (TGFb1) Biomarker Activity (AID 2283072). Particulars: primary human keratinocytes with fibroblasts; actives raise or lower the signal. In short, it runs like this: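 ELISA quantifies TGF-b1 at 24 h post-dose in a primary human skin co-culture of keratinocytes and fibroblasts, with gain or loss judged against DMSO. Parallel SRB total-protein staining flags overt cytotoxicity.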

Read-out in assay [20]: Interferon-gamma inducible Protein 10 (IP10), CXCL10 (gene 3627)
Put plainly: BSK_KF3CT_IP10: BioMAP Diversity Plus: KF3CT Assay for Interferon-gamma inducible Protein 10 (IP10) Biomarker Activity (AID 2283068). Particulars: primary human keratinocytes with fibroblasts; actives raise or lower the signal. In short, it runs like this:
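In a primary skin co-culture of keratinocytes and fibroblasts, IP-10 is quantified by ELISA at 24 h after dosing. SRB staining of parallel wells monitors overt toxicity. Curves are fitted both directions against DMSO.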

With `O=C1C2(Cl)C3(Cl)C4(Cl)C(Cl)(Cl)C5(Cl)C3(Cl)C1(Cl)C5(Cl)C24Cl` (stereo unspecified), the AC50 is 4.03 µM (active) in assay [1]; 18 µM (active) in [2]; 29 µM (active) in assay [3]; 3.46 µM (active) in [4]; 2.09 µM (active) in assay [5]; 14.3 µM (active) in [6]. The AC50 in [7] was 1.42 µM (active); in assay [8] it was 21.9 µM (active); in [9], 16.4 µM (active); in [10], 30 µM (active); in assay [11] it was 31 µM (active); in assay [12], 19.3 µM (active). For the same molecule, the half-maximal activity concentration (AC50) in assay [13] was 4.35 µM (active); in assay [14], 8.81 µM (active); in assay [15], 33 µM (active); in [16], 8.1 µM (active); in [17], 22.9 µM (active); in assay [18], 24.2 µM (active). Moreover, the concentration at half-maximal activity (AC50) in assay [19] is 6.14 µM (active).
For the molecule `CCN1CCC2(CC1)COc1cc3c(cc12)N(C(=O)c1ccc(-c2ccc(-c4nnc(C)o4)cc2C)cc1)CC3`, the AC50 in [1] is 9.35 µM (active); in [2], 31.1 µM (active); in [3] it was 27.6 µM (active); in assay [4] it was 9.42 µM (active); in assay [6] it was 12.5 µM (active); in assay [7] it was 5.13 µM (active). The AC50 was 7.12 µM (active) in [8]; 6.07 µM (active) in assay [9]; 9.3 µM (active) in assay [10]; 11.2 µM (active) in [11]; 9.25 µM (active) in assay [12]; 7.34 µM (active) in assay [13]. The concentration at half-maximal activity (AC50) in [14] was 9.28 µM (active); in [15] it was 28.6 µM (active); in assay [20], 28.4 µM (active); in assay [16] it was 20.8 µM (active); in [17] it was 31.4 µM (active); in [18], 17.9 µM (active). In addition, the AC50 in assay [19] is 18.7 µM (active). Moreover, the outcome in [5] was inactive.
In the case of `COC(=O)c1sccc1S(=O)(=O)NC(=O)Nc1nc(C)nc(OC)n1`, the outcome in [1], in [2], in [3], in assay [4], in assay [7] and in [8] was inactive. Besides, the outcome in [9], in [10], in [11], in assay [12], in assay [13] and in assay [14] was inactive. Also, the result in [15], in [20], in [16], in assay [17], in assay [18] and in assay [19] was inactive.
With `O=C(O)CCC(F)(C(F)(F)F)C(F)(F)F`, the outcome in [2], in assay [3], in assay [4], in [5], in assay [6] and in assay [7] was inactive. In addition, the outcome in [8], in [9], in assay [10], in [11], in [12] and in [13] was inactive. The outcome in assay [14], in assay [15], in assay [20], in assay [16], in assay [17] and in [18] was inactive. The AC50 in [3] was 0.25 µM (active); in [8], 5.95 µM (active); in assay [13] it was 7.04 µM (active).
Take `O=C(O)C(F)(F)C(F)(F)C(F)(F)C(F)(F)C(F)(F)C(F)(F)F`: the result in [1], in [2], in [3], in assay [4], in assay [7] and in assay [8] was inactive. For the same molecule, the result in [9], in assay [10], in assay [11], in assay [12], in assay [13] and in assay [14] was inactive. Further, the result in assay [15], in assay [20], in assay [16], in assay [17], in [18] and in assay [19] was inactive.
